# From PubChem BioAssay
# Sampled rows, rich in hits. Any-hit rate of the full collection: about 12%.
# Shiga toxin inh: Shiga toxin inhibition; 9.2% of 290,000 active; inhibition, % at 38.7 µM; Vero cells, Shiga toxin protein synthesis inhibition reporter; in the data active = inhibition mostly above about 28%, no sharp cut-off; inactive = mostly below about 43%; note: 0% is about no effect
# Marburg entry inh: Marburg virus entry inhibition; 1.8% of 300,000 active; Potency, µM (highest dose often 37.8 µM), for inactives: top-dose activity change, negative = inhibition, most hits filed as inhibitors; Marburg virus pseudotyped entry inhibition, cell reporter; calls by dose curve; tested in HEK293 cells; note: potency is the fitted concentration of half-maximal effect; % is set by controls: 0 for no effect and ±100 for the full control effect
# Lassa entry inh: inhibitors of Lassa virus binding or cell entry. Lassa virus pseudotype entry inhibition, cell reporter. Potency, µM (top dose mostly 37.9 µM), for inactives: at the top dose activity change, negative = inhibition, actives largely listed as inhibitors. 1.2% of 300,000 active. AID 540256; calls by dose curve; tested in HEK293 cells; note: potency is the fitted concentration of half-maximal effect; % is set by controls: 0 for no effect and ±100 for the full control effect; nearly all actives have a fitted effect of over 50% in size
# Cycloheximide cs: counter-screen hit for Shiga toxin inhibitors, cycloheximide. max response, %. cell reporter, cycloheximide protein synthesis inhibition counterscreen. 12% of 300,000 active; in the data active = max response mostly above about 13%, no sharp cut-off; inactive = mostly below about 14%; note: read at 38.3 µM for the half of the compounds with a filed dose; 0% is about no effect
# * hit, by the source's call; ? = inconclusive; · = no result shown; [ ] = remark or other dose.
SMILES,Shiga toxin inh,Marburg entry inh,Lassa entry inh,Cycloheximide cs
Cn1cnc([N+](=O)[O-])c1S(=O)(=O)Oc1ccc(Cl)cc1,·,11.2µM*,?,·
CCOC(=O)c1sc(-c2cccs2)nc1C,129.6*,11.1%,?,42.7*
COc1ccc(C(=O)Nc2cc(OCc3ccccc3)c(Cl)cc2Cl)cc1,5.0,15.7%,-4.7%,0.6
O=C(Nc1ccccc1C(F)(F)F)c1ncn[nH]1,19.7,12.5%[46.1 µM],1.6%[46.1 µM],5.2
COc1ccc(NC(=O)Cn2c(=O)n(-c3cccc(C)c3)c(=O)c3c2c2cc(C)ccc2n3C)cc1OC,·,12.3%[46.1 µM],-1.6%[46.1 µM],·
C/C(=N\O)c1sc(-c2ccccc2)nc1C,98.4*,·,·,46.1*
CCn1c2cc(C)sc2c2cnn(Cc3ccccc3F)c(=O)c21,-4.5,·,·,16.4
CCc1ccc2c(c1)C1(C(=O)N2)N2CCCC2C(C(=O)c2ccc3ccccc3c2)C12C(=O)Nc1ccccc12 (stereo unspecified),64.9*,?,?,45.9*
CCCNC(=S)Nc1ccc(CC(=O)OC)cc1,-7.5,-2.3%,-1.0%,3.7
Cc1sc(NC(=O)CSc2nnc(-c3ccccc3)o2)c(C#N)c1C,57.6*,?,-22.1%,32.8*
COc1ccccc1CCN1CCCC(CN(C)Cc2ccc(OCCO)cc2)C1 (stereo unspecified),-4.3,·,·,1.6
Nc1ccc(-c2nc3ccccc3[nH]2)cc1,101.9*,·,·,33.0*
O=C(NC1CCCC1)C(c1ccccn1)N(C(=O)c1csnn1)c1ccccc1Br (stereo unspecified),·,14.5%,-0.5%,·
CC(=O)c1ccc(NC(=O)CSc2nnc(-c3ccco3)o2)cc1,36.5,22.6%[46.1 µM],4.0%,17.2*
CC(=O)N1CCN(c2ccc(NC(=O)c3cccc([N+](=O)[O-])c3)cc2)CC1,37.4,·,·,-2.8
O=C(O)c1cc(-c2ccccc2Cl)n[nH]1,-13.9,-1.5%[46.1 µM],?,-0.9
CC(C(O)c1ccc(O)cc1)N1CCC(Cc2ccccc2)CC1 (stereo unspecified),-9.4,20.6µM*,23.1µM*,-3.8
CC#CC[N+](C)(C)CCCCCCCCCCCC,-11.8,10.3µM*,?,-1.4
COc1ccc(Nc2oc(COc3ccc(Cl)cc3)nc2C#N)cc1,-3.4,?,?,1.9
CCc1ccc(C(=O)Nc2nc3ccccc3[nH]2)cc1,-11.7,?,?,-9.6
Cc1cc(N)n(-c2nc(-c3cccnc3)nc3ccccc23)n1,64.4*,?,-15.3%,33.1*
Cc1c(C)c2ccc(O[C@@H]3O[C@H](CO)[C@H](O)[C@H](O)[C@H]3O)c(C)c2oc1=O,5.6,?,-4.7%[46.1 µM],6.0
Cc1occc1C(=O)N/N=C/C=C\c1ccccc1[N+](=O)[O-],69.6*,25.9%[46.1 µM],4.7%,30.4*
Nc1nnc(SCc2cccc(C(F)(F)F)c2)s1,17.9,-23.9%,?,10.9*
CCCOc1ccccc1N/C(=N/c1nc(C)cc(C)n1)NC(=O)Nc1ccc(Cl)cc1,25.3,0.708µM*,?,6.7
SMILES,Shiga toxin inh,Marburg entry inh,Lassa entry inh,Cycloheximide cs
CC(/C=C/C=C/c1ccccc1)=N/NC(=O)CNc1ccc(C)cc1,31.6,-21.4%,?,35.3*
O=C(O)/C=C1\NC(=O)c2ccccc21,-10.0,-12.3%,9.0%,-1.3
COc1ccc(C2C(C#N)=C3NC(=O)c4c(sc5c4CCCCC5)N3C3=C2C(=O)CC(C)(C)C3)cc1 (stereo unspecified),34.1,?,23.1µM*,-4.2
O=[N+]([O-])c1ccc(O)c(C=Nc2ccc3nc(-c4ccccc4)[nH]c3c2)c1,69.6*,?,15.8%,27.8*
COc1ccc(CCn2c(=N)c(C(=O)NCc3ccco3)cc3c(=O)n4ccccc4nc32)cc1,-20.2,20.6µM*,-25.6%[14.3 µM],-3.7
COc1ccccc1OCCNC(=O)c1ccc(C)o1,·,8.1%[46.1 µM],?,·
COC(=O)c1ccc(Nc2nc3ccc(C)cc3n3cnnc23)cc1,50.9,?,7.2%[46.1 µM],17.0
Oc1csc(Cc2nc(-c3ccc4ccccc4c3)cs2)n1,58.9*,-85.6%,-0.4%,38.2*
Cc1cccc(C)c1NC(=O)c1cccc(N2C(=O)C3CCC(C)CC3C2=O)c1 (stereo unspecified),17.3,3.4%,0.6%,6.1
Nn1c(SCC(=O)Nc2ccc3c(c2)OCO3)nnc1-c1ccccc1,27.4,?,?,21.5*
COc1ccc(-c2csc(/C(C#N)=C\c3cccc([N+](=O)[O-])c3)n2)cc1,-8.1,15.8%,3.0%,0.5
COc1ccc(S(=O)(=O)N(C)CC(=O)NCc2cccnc2)cc1,74.6*,1.1%,0.0%,10.1
COc1cc(CO)ccc1OCc1nnnn1-c1ccc(C)cc1,-0.2,14.5%,0.3%,-2.5
CCN(CC)S(=O)(=O)c1ccc2c(c1)N(CC(=O)NCCN1CCOCC1)C(=O)CO2,-7.2,·,·,-4.5
CCCN(CCC)S(=O)(=O)c1ccc(C(=O)N2CCOCC2)cc1,18.4,8.6%,-10.1%,-2.9
Cc1nnc(C)n1/N=C/c1cc(Br)cc(Br)c1O,-12.4,-9.7%,?,-4.7
O=C(c1ccc2c(c1)C(=O)N(CCCO)C2=O)c1ccc2c(c1)C(=O)N(CCCO)C2=O,-3.2,9.8%,-1.0%,-5.3
O=C(CNS(=O)(=O)c1ccc(F)cc1)Nc1ccccc1,-3.9,·,·,-3.0
Cc1cccc(OCC(=O)Nc2cccc(-c3nc4ccccc4s3)c2)c1,·,·,2.1%[46.1 µM],·
COc1ccccc1NC(=O)NNC(=O)c1cc2ccccc2cc1O,101.1*,·,·,26.1*
Cc1ccc(OCc2ccc(Br)cc2)c([N+](=O)[O-])n1,83.8*,·,·,56.1*
Cc1cc(NCc2ccccc2)n2ncc(-c3ccccc3)c2n1,93.0*,?,?,67.4*
CC(C)COC(=S)Nc1ccccc1,17.1,-3.5%,?,32.0*
Cc1ccc(N(CC(=O)NC2CCCCC2)C(=O)CNC(=O)c2ccco2)c(C)c1,-8.0,-1.5%[46.1 µM],2.6%[46.1 µM],-1.4
Cc1cc2n(n1)C(c1c[nH]c3ccccc13)Nc1ccccc1-2 (stereo unspecified),40.8*,?,19.2%,29.3*
SMILES,Shiga toxin inh,Marburg entry inh,Lassa entry inh,Cycloheximide cs
O=C(COc1ccc(Br)cc1Cl)c1ccc[nH]1,68.6*,?,?,38.3*
CCc1cc2c(=O)c(-c3nc(C)cs3)coc2cc1O,37.8*,0.1%[46.1 µM],-14.1%,34.3*
CC(C)Oc1ccc(CNC2CCOC(C)(C)C2)cc1 (stereo unspecified),-16.5,?,10.4%,6.0
COc1ccc(CC(=O)NCc2cccs2)cc1OC,-16.3,-1.5%[46.1 µM],-1.8%,-2.2
CCOc1ccccc1N/C(=N/c1nc(C)cc(C)n1)NC(=O)Nc1ccc(Cl)c(Cl)c1,-5.6,34.9%,7.8%,-2.0
O=C(CSCc1ccccc1Br)NNC(=S)NCc1ccco1,-3.7,-0.8%,-1.3%,2.6
Cc1cc2c(c(SCC(=O)NCc3ccccc3Cl)n1)C(=O)OC2,-6.1,11.8%[46.1 µM],8.2%[46.1 µM],-2.5
CC1Cc2nc(SCC(=O)c3ccccc3)n(Cc3ccccc3)c(=O)c2S1 (stereo unspecified),40.5*,·,·,14.2*
CC(C)C[C@@H](CSc1ccccc1)N1CCN(CC(C)C)CCC1=O,46.7*,·,·,35.3*
CC(C)NC(=O)C1CCN(c2ccc(S(=O)(=O)N3CCOCC3)cc2Cl)CC1,-5.5,1.1%[46.1 µM],-4.3%,-4.8
N#C/C(=C(/O)c1ccc([N+](=O)[O-])o1)c1nc2ccccc2[nH]1,0.9,·,·,0.2
COCC(=O)Nc1nc(-c2ccc(-c3ccccc3)cc2)cs1,80.9*,4.4%,?,64.7*
CCOC(=O)NCCOc1ccc(Oc2ccccc2)cc1,30.3*,·,·,21.0*
Cc1cc(Cl)ccc1NC(=S)Nc1ccccn1,23.1*,4.9%,25.0%,33.4*
